{"source": "the supplement of paper PMC4188521"}
{"compound": "CCc1cnn2c(NCc3ccc[n+]([O-])c3)cc(N3CCCC[C@H]3CCO)nc12 [dinaciclib]", "assay": "cell viability remaining relative to DMSO control; higher = less cytotoxic (more viable cells)", "conditions": "100 nM; 24 h", "outline": "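Remaining viability, expressed as a percentage of the DMSO control, compares luminescence in treated wells with that in DMSO-treated control wells. Solid tumour cell lines from commercial banks received 100 nM of the test compound for 24 hr, with final DMSO kept at ≤0.2%. Viability was read as ATP luminescence using CellTiter-Glo, and values are means from 2–6 plates run in triplicate wells.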", "units": {"cell viability remaining": "%"}}
{"target": "RKN", "cell viability remaining": 55.6}
{"target": "AU565", "cell viability remaining": 39.3}
{"target": "SNB19", "cell viability remaining": 70.1}
{"target": "SKMEL28", "cell viability remaining": 56.2}
{"target": "EFO27", "cell viability remaining": 106}
{"target": "H1437", "cell viability remaining": 41.9}
{"target": "CHP212", "cell viability remaining": 19.7}
{"target": "OV90", "cell viability remaining": 99.8}
{"target": "SNU423", "cell viability remaining": 36.7}
{"target": "HEC108", "cell viability remaining": 63}
{"target": "H1944", "cell viability remaining": 76.9}
{"target": "COV362", "cell viability remaining": 81}
{"target": "H508", "cell viability remaining": 75.7}
{"target": "H28", "cell viability remaining": 107}
{"target": "MFE319", "cell viability remaining": 78.3}
{"target": "HCC1806", "cell viability remaining": 60}
{"target": "CFPAC1", "cell viability remaining": 85.5}
{"target": "SW480", "cell viability remaining": 81.7}
{"target": "SW837", "cell viability remaining": 79.8}
{"target": "HEC50B", "cell viability remaining": 83.4}
{"target": "U2OS", "cell viability remaining": 36.4}
{"target": "TOV21G", "cell viability remaining": 66.7}
{"target": "HCC1500", "cell viability remaining": 46.2}
{"target": "MESSA", "cell viability remaining": 33.4}
{"target": "MDAMB231", "cell viability remaining": 57.6}
{"target": "SKMEL3", "cell viability remaining": 42.9}
{"target": "WM2664", "cell viability remaining": 68.9}
{"target": "A101D", "cell viability remaining": 33.9}
{"target": "CAPAN1", "cell viability remaining": 85.3}
{"target": "COV434", "cell viability remaining": 7.7}
{"target": "MCAS", "cell viability remaining": 82.8}
{"target": "HS940T", "cell viability remaining": 78.6}
{"target": "A375", "cell viability remaining": 62}
